Here are results for 95 molecules from PubChem BioAssay AID588726 (The Scripps Research Institute Molecular Screening Center, 2011).

The whole screen tested about 360,000 compounds, of which about 8,200 (2.3%) were called active. No stated cut-off is given here; in the data, active means inhibition above about 27%; inactive means the rest. The entries come from a sample that favours actives as a whole.

The target of this test is Fructose-bisphosphate aldolase (Mycobacterium tuberculosis (strain ATCC 25618 / H37Rv)) (UniProt P9WQA3). Description: M. tuberculosis aldolase activity blockers – biochemical, fluorescence, strain H37Rv, primary screen (AID 588726).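 Further: 0% = vehicle and 100% = reference inhibitor.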 The settings on record: purified M. tuberculosis FBA, fluorescence read-out, at 1 µM, stronger effect = higher value.
Chain of Fructose-bisphosphate aldolase (Mycobacterium tuberculosis (strain ATCC 25618 / H37Rv)) (P9WQA3 whole entry, looked up): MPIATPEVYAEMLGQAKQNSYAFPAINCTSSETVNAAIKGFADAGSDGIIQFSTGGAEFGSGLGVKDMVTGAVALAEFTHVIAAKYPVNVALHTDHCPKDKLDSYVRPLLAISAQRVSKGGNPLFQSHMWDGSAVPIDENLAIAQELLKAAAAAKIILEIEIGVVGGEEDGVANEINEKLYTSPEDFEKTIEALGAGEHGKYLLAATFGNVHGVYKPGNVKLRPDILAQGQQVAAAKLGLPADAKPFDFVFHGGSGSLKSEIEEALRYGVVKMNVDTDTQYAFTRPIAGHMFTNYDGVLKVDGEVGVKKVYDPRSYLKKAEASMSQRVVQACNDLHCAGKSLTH
What is called inhibition is the relative decrease from the control value, in per cent. In the case of `CC[C@@]1(C(=O)OC)N[C@H](CN(C)C(C)=O)[C@@H]2C(=O)N(C)C(=O)[C@@H]21`, the inhibition is -0.4% (inactive).

Regarding `COC(=O)c1c(-c2cccs2)csc1NC(=O)CSc1ncnc2sc(C)c(C)c12`, the inhibition was 1.16% (inactive). `COc1cc(OC)cc(C(=O)N[C@H](C(=O)Nc2nc3ccccc3[nH]2)C(C)C)c1`: the inhibition is -0.55% (inactive). In the case of `C=CC(=O)Nc1ccc(Nc2ccnc(Nc3ccc(N4CCN(C)CC4)cc3)n2)cc1` it was 3.07% (inactive); in that of `O=S(=O)(c1ccc(Cl)s1)N1CCC2(CC1)OCCO2`, 0.69% (inactive); in that of `O=C(Nc1cccc(Cl)c1)c1cncn1-c1ccc(F)cc1`, 6.15% (inactive). In the case of `Cc1noc(C)c1S(=O)(=O)N(C)C[C@H]1Oc2c(NC(=O)Nc3ccc4c(c3)OCO4)cccc2C(=O)N([C@H](C)CO)C[C@@H]1C` it was -0.42% (inactive). Consider `COc1ccc(OC)c(NC(=O)C2CCCN2S(=O)(=O)c2ccc3c(c2)CC(C)N3C(C)=O)c1` (stereo not given), for which the inhibition was -1.84% (inactive). The value for `COc1ccc(NC(=O)C2Cc3c(-c4ccc5c(c4)OCO5)ccnc3O2)cn1` (stereo not given) was 64.8% (active); that for `Oc1ccc(C2Nc3cccc4cccc(c34)N2)cc1` was -2.34% (inactive).

`CCn1ccnc1CN1CCCC(C(=O)c2ccc3c4c(cccc24)CC3)C1` (stereo not given): the inhibition was 8.92% (inactive). In the case of `C=CCn1c(=O)n(C)c2c(=O)n(C)c(=O)n(C)c21` it was 1.89% (inactive); in that of `Cc1ccc(OCC(=O)c2cc(C)n(Cc3ccco3)c2C)c([N+](=O)[O-])n1`, -5.32% (inactive). The value for `COc1ccc(CCNC(=O)CSc2nc(C)nc3c2oc2ccccc23)cc1OC` was 0.84% (inactive); that for `O=C(NC1CC2CCCC(C1)N2C(=O)N1CCCCC1)C1CCCCC1` (stereo not given) was 2.38% (inactive).

Turning to `O=C(O)Cc1sc(-c2ccc(C(=O)O)cc2)nc1-c1ccccc1`, the inhibition is 37% (active). With `CC(=O)NC12CC3CC(C1)CC(C(=O)N1CCN(S(=O)(=O)c4cccs4)CC1)(C3)C2`, the inhibition was -0.81% (inactive). The value for `O=C(NC1CCCC1)C(c1c(F)cccc1Cl)N(C(=O)c1csnn1)C1CC1` (stereo not given) was -1.18% (inactive).

Turning to `Cc1coc(C)c1C(=O)CC1(O)C(=O)N(C)c2ccc(Cl)cc21` (stereo not given), the inhibition was -1.99% (inactive). The value for `O=C(CCc1n[nH]c(=O)[nH]c1=O)N/N=C/c1ccc(Br)o1` was 4.62% (inactive). Turning to `COc1ccc(C2=Nc3cc(C)ccc3OC2)cc1`, the inhibition was 17.7% (inactive). In the case of `CCCCNc1c(-c2cccc(Sc3ccc(OC)cc3)c2)nc2ccccn12` it was 40.1% (active); in that of `CCOc1ccc(C(=O)CCC(=O)NC2=NCCS2)cc1`, -2.69% (inactive); in that of `C/C=C(/C)C(=O)OC1Cc2c(ccc3ccc(=O)oc23)OC1(C)C` (stereo not given), 26.4% (inactive).

Regarding `COc1cc(Cn2c3ccc(NC(=O)CC(C)c4ccccc4)cc3c(=O)n2C)ccc1F` (stereo not given), the inhibition was 146% (active). In the case of `COc1cc(CO)ccc1OCC(=O)Nc1cccc2ccccc12` it was -1.87% (inactive); in that of `O=C1CCCN1CCCNC(=S)Nc1ccc(F)c(Cl)c1`, -1.02% (inactive); in that of `CCOc1ccc2c(=O)c(-c3ccc4c(c3)OCCCO4)c(C)oc2c1`, -0.24% (inactive).

Take `O=c1[nH]cccc1-c1nc2ccccc2n1Cc1ccc(Cl)cc1`: the inhibition is 187% (active).

As to `Cn1c(CCNS(=O)(=O)c2ccc(F)cc2)nnc1SCc1cccnc1`, the inhibition is -0.16% (inactive). In the case of `Cc1c(OC(C)C(=O)NCC2CCC(C(=O)O)CC2)ccc2c1oc(=O)c1ccccc12` (stereo not given) it was 11.2% (inactive); in that of `Cc1cc(C)nc(SCc2cn3c(C)cc(C)nc3n2)n1`, 78.2% (active); in that of `CCOC(=O)C1(Cc2ccc(Cl)cc2)CCN(C(=O)C2=NNC(=O)CC2)CC1`, -6.86% (inactive).

`OCC[C@H]1C[C@H](O)[C@@H](O)[C@]2(CCc3ccccc3O2)O1`: the inhibition was -1.81% (inactive). Turning to `Nc1ccccc1C(=O)NC1CCCCNC1=O` (stereo not given), the inhibition is 68.5% (active). In the case of `COc1ccc(NC(=O)C2(C)Cc3c(-c4cccc(NC(C)=O)c4)ccnc3O2)cc1` (stereo not given), the inhibition was 5.4% (inactive).

In the case of `Cc1ncoc1C(=O)N1CCCC(C(=O)c2ccc3c4c(cccc24)CC3)C1` (stereo not given), the inhibition was 17.8% (inactive). In the case of `O=C(Cc1ccc(F)cc1)NC1CCCC1` it was -0.93% (inactive); in that of `CC1CCc2c(c3ccccc3[nH]c2=O)O1` (stereo not given), -0.34% (inactive); in that of `Cc1cc(=O)oc2c1ccc1ccccc12`, 37% (active). For the molecule `CC(C)n1c(CN2CCN(Cc3ccccc3)CC2)nc2ccccc21`, the inhibition is 3.41% (inactive).

Regarding `Cc1cc(=O)n2[nH]c(-c3cccc(Cl)c3)cc2n1`, the inhibition is 32.4% (active). The value for `Cc1sc2ncnc(SCC(=O)Nc3ccc(CN4CCCC4)cc3)c2c1C` was -0.95% (inactive); that for `CCN(C(=O)CSc1ncnc2c1cnn2-c1ccccc1)C1CCS(=O)(=O)C1` (stereo not given) was 32.7% (active). Regarding `CC(C)c1ccc(Nc2nnc(SCC(=O)c3nnc(-c4ccccc4)o3)s2)cc1`, the inhibition was -2.05% (inactive). With `O=C(Nc1ncc2c(n1)CC(c1ccco1)CC2=O)c1ccc(Cl)cc1` (stereo not given), the inhibition was -1.48% (inactive).

Consider `CCC(C)(C(=O)NC1CCCC1)N(C(=O)CNC(C)=O)c1ccc(C)cc1` (stereo not given), for which the inhibition was 1.41% (inactive).

As to `Cc1nn(-c2ncccn2)c2c1C(=O)CC(C)(C)C2Br` (stereo not given), the inhibition was 4.4% (inactive). Take `CC(C)Cc1nnc(N)s1`: the inhibition was 0.9% (inactive). In the case of `N#CCc1ccc(NC(=O)c2ccccc2C(=O)Nc2ccc(CC#N)cc2)cc1`, the inhibition is 1.02% (inactive). The value for `O=C(NCCN1CCOCC1)c1cc(-c2cccs2)nc2ccccc12` was 67.9% (active).

`CC1=CC=CC2=N/C(=N\S(=O)(=O)c3ccc(F)cc3F)c3ccccc3CN12`: the inhibition was 1.29% (inactive). In the case of `COc1ccccc1C(=O)Nc1ccc(OCc2nnc3c4ccccc4c(C)nn23)cc1` it was 1.57% (inactive); in that of `Fc1ccc(COc2cccc(-c3n[nH]c(=S)o3)c2)cc1`, 29.4% (active). On to `O=C(Nc1ccccc1Cl)/C(Cl)=C(\Cl)S(=O)c1ccccc1` (stereo not given), for which the inhibition is -3.21% (inactive). In the case of `O=C(O)CCCn1c(=O)c2cccn2c2ccc(F)cc21` it was 6.9% (inactive); in that of `O=C(COc1cc2oc(=O)c3c(c2cc1Cl)CCC3)NCCCN1CCOCC1`, 6.36% (inactive); in that of `O=C1N[C@@H](Cc2ccccc2)C(=O)N2[C@@H]3N(S(=O)(=O)c4ccc(F)cc4)c4ccccc4[C@]3(Br)C[C@@H]12`, -1.67% (inactive). Turning to `C[C@@H]1CN([C@@H](C)CO)C(=O)c2cc(Br)cnc2O[C@@H]1CN(C)C(=O)C1CCCCC1`, the inhibition is -2.01% (inactive). Regarding `C[C@H]1CN([C@@H](C)CO)C(=O)CCCn2cc(nn2)CO[C@@H]1CN(C)C(=O)Nc1ccccc1`, the inhibition was 0.08% (inactive). The value for `CCn1c(SC)nc(O)c(C(c2ccc(OC)c(O)c2)c2c(O)nc(SC)n(CC)c2=O)c1=O` was 0.76% (inactive); that for `CCCN(CCC)CC(O)COc1ccccc1C(=O)Nc1ccccc1` (stereo not given) was 0.32% (inactive). Take `COc1ccc(-c2cc3nc(NCCOc4ccccc4)ccn3n2)cc1`: the inhibition is 9.7% (inactive). Turning to `O=C(Nc1ccc(N2CCN(C(=O)c3ccccc3)CC2)c(Cl)c1)c1cccnc1`, the inhibition is -4.3% (inactive). With `CC(C)CC(=O)N=C1SC2CS(=O)(=O)CC2N1CCc1ccccc1` (stereo not given), the inhibition is -1.54% (inactive). As to `Cc1nc2nc[nH]n2c(=O)c1C/C=C/c1ccccc1`, the inhibition was -4.22% (inactive). Consider `Cc1ccc(-c2nc(C#N)c(NCCCn3ccnc3)o2)cc1`, for which the inhibition is 71.6% (active). With `COc1ccc(N2CC(C(=O)NCCS(=O)(=O)N3CCN(c4ccccc4)CC3)CC2=O)cc1` (stereo not given), the inhibition is -1.82% (inactive). In the case of `Cc1nc(NCc2ccccc2)c(C(N)=O)c2c1COC(C)(C)C2` it was 22.3% (inactive). In the case of `COc1ccc(N2CCN(C(=O)CSc3nnc4ncccn34)CC2)cc1` it was -2.52% (inactive). In the case of `CCN(CC)C(=O)C1=C(C)N(Cc2ccc(F)cc2)C(=O)C(CC(=O)NC2CCCC2)C1` (stereo not given), the inhibition is -1.29% (inactive). The value for `CC(C)=NN1C(=O)c2ccccc2NC1(C)C` was 36.7% (active).

In the case of `Cc1ccc(NC(=O)COC(=O)CN2CCSC2=O)cc1F`, the inhibition is -1.26% (inactive).

Turning to `OC(Cn1c2ccccc2c2ccccc21)C[n+]1ccccc1` (stereo not given), the inhibition was -1.64% (inactive). In the case of `Cc1ccc(C)c(NC(=O)c2ccc(OC(=O)c3ccco3)cc2)c1` it was 3.01% (inactive); in that of `O=C1CN(C(=O)COC(=O)C2CC(=O)N(Cc3ccco3)C2)c2ccccc2N1` (stereo not given), 1.16% (inactive). On to `COc1ccccc1C(=O)NCC(=O)NCCSc1ccc(Br)cc1`, for which the inhibition was -1.16% (inactive).

On to `OC(c1ccc(Cl)c(F)c1)c1ncc(-c2ccccc2Cl)[nH]1` (stereo not given), for which the inhibition is -1.69% (inactive).

In the case of `CCC1Oc2ccccc2N(CC(=O)NCCCN2CCN(CC)CC2)C1=O` (stereo not given), the inhibition is -0.48% (inactive). For the molecule `CCN(CC(=O)Nc1cc(Cl)ccc1C)C(=O)CSCc1ccc(C)cc1`, the inhibition is 2.85% (inactive).

Take `CCOc1ccc(CCNC(=O)COC(=O)c2c(OC)cccc2OC)cc1OCC`: the inhibition was -0.8% (inactive). On to `C[C@H](O)[C@@H]1C(=O)N2CCc3c([nH]c4ccccc34)[C@@H]2C[C@@H]1N(C)C(=O)Nc1ccc(F)cc1`, for which the inhibition is 55.9% (active). The value for `Clc1ccc(C=NC23CN4CN(CN(C4)C2)C3)cc1` was 1.62% (inactive). The value for `CCN(CC)c1ccc(NC(=O)C2CCC(CNc3c(N4CCCC4)c(=O)c3=O)CC2)c(C)c1` (stereo not given) was -0.83% (inactive); that for `Cc1ccc(S(=O)(=O)Nc2ccc(F)c(S(=O)(=O)N3CCOCC3)c2)cc1` was -0.06% (inactive). In the case of `CCC(C)(C)C1CCC(=NNC(=O)c2ccc(Br)o2)CC1` (stereo not given) it was -1.67% (inactive).

As to `CCC1CCCCN1C(=O)CSc1nc2c(c(=O)n(C)c(=O)n2C)n1C` (stereo not given), the inhibition is 0.65% (inactive).

On to `COC(=O)c1ccccc1NC(=O)CSc1ccccn1`, for which the inhibition was 1.02% (inactive). For `CN(CC(=O)Nc1ccccc1C(F)(F)F)C(=O)Cc1ccccc1F`, the inhibition is -1.8% (inactive). In the case of `CC(C)n1ncc2c(C(=O)NCc3ccccc3CN(C)C)cc(C3CC3)nc21` it was 29.8% (active); in that of `Cc1ccc(-n2nc3c(c2NC(=O)c2ccc4c(c2)OCO4)CSC3)c(C)c1`, 0.86% (inactive); in that of `Cc1ccc(S(=O)(=O)c2c(N)n(C)c3nc4ccccc4nc23)cc1`, 195% (active).

In the case of `CCC(=O)c1ccc(OC(=O)/C=C/c2cc(OC)c(OC)c(OC)c2)cc1`, the inhibition is 4.81% (inactive).

With `O=C(N/N=C\c1ccc(-c2ccc(Cl)c(Cl)c2)o1)C(=O)N1CCCC1`, the inhibition was 1.03% (inactive). Turning to `CC(=O)NN1C(=O)c2ccccc2NC1c1ccccc1` (stereo not given), the inhibition is 37.3% (active).
